Screen size: about 310,000 compounds; about 14,000 (4.5%) showed an effect of 50% or more. The effect is printed as a negative number. The full list was thinned out, with strong results kept by preference.
These compounds were tested against human ether-à-go-go-related gene (hERG) potassium channel (human, UniProt Q12809) (assay: primary screen, population patch clamp on CHO cells stably expressing hERG; higher = less effect of the substance).
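Further: peak tail current of the secondary pulse compared with the same well before compound.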

human ether-à-go-go-related gene (hERG) potassium channel, sequence (Q12809 whole entry, looked up): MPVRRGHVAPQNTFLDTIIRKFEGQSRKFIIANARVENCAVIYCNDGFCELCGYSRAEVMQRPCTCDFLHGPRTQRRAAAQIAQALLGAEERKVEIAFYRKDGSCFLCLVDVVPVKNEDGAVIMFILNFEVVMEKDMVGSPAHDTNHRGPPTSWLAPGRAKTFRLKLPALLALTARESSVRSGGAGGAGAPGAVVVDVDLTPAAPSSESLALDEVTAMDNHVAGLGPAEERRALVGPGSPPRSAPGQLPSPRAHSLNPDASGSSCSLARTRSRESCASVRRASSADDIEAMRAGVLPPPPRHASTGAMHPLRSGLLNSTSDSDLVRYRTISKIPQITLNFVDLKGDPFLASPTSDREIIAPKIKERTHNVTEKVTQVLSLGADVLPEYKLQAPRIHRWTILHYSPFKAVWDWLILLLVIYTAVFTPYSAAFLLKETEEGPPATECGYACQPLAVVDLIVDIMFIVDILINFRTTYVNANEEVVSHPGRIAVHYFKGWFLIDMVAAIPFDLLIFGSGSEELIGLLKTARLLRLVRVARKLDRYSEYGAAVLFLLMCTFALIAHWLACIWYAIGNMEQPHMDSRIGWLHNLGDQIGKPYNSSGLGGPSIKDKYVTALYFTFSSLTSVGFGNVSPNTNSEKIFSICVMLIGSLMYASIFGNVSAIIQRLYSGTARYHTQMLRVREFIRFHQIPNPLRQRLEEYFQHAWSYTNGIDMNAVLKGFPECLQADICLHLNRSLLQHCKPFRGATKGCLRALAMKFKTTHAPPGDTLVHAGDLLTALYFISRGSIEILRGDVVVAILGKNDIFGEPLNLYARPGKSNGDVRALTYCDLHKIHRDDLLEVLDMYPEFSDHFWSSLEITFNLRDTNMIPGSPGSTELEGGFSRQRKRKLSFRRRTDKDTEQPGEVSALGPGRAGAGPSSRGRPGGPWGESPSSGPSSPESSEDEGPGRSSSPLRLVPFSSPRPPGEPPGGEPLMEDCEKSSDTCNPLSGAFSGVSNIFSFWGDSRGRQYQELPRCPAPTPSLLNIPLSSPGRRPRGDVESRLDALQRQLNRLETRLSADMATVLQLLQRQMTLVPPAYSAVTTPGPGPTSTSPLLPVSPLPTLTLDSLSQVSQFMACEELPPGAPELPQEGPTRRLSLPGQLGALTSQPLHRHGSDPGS

Compound | hERG current change (%, negative = inhibition) at 10uM [%]
CCn1cc(C(=O)NCc2ccc3c(c2)OCO3)c(=O)c2cc(F)c(N3CCN(C)CC3)cc21 | -37.2
Cc1c(CCO)sc[n+]1CC(=O)OC12CC3CC(CC(C3)C1)C2.[Cl-] | 19.8
COC(=O)c1ccc(NC(=O)CN2CCCC2)cc1 | 5.33
CN(Cc1ccccc1)C(=O)COC(=O)c1cc(S(=O)(=O)N(C)C)ccc1N1CCCC1 | 1.93
Cc1ccccc1C(=O)N1CCC(C(=O)OCc2nc(N)nc(Nc3ccccc3)n2)CC1 | -33.6
CCOC(=O)c1ccc(-n2ccnc2)c(NC(=O)c2cccc(Br)c2)c1 | -42.1
CCc1ccc(OCCSc2nc3ccccc3n2CC(=O)O)cc1 | 3.37
Cc1ccc(C(=O)N/C(=C\c2ccccc2)C(=O)NCCN2CCOCC2)cc1 | -62.4
O=S(=O)(NCc1ccco1)c1cccc(S(=O)(=O)N2CCCCC2)c1 | -32.2
CCc1ccc(Nc2n[n+](-c3ccccc3)c(/C=C/c3ccccc3)s2)cc1.[Cl-] | -69
C=CCn1cccc(C(=O)Nc2cc(OC)ccc2OC)c1=O | 1.46
COc1cc(CNc2nnnn2C)ccc1OCc1c(F)cccc1Cl | 0.756
O=C(CN1CCOCC1)N1N=C(c2cccs2)CC1c1cccs1 (stereo not drawn) | 18.9
CCOC(=O)c1sc(NC(=O)CCN2CCCCCC2)c(C(=O)OCC)c1C | -24.7
CC(C)(C)c1ccc(-c2n[nH]c(=S)n2C2CCCC2)cc1 | 4.01
Cc1ccc(C(=O)c2coc3ccc(O)cc23)cc1 | 23.2
COc1ccc(-n2ncc3c(N4CCc5ccccc54)ncnc32)cc1 | 0.927
COc1ccccc1CNS(=O)(=O)c1csc(C(N)=O)c1 | 20.1
Cc1cc(C)c(S(=O)(=O)N2CCN(C(=O)CCn3nc(C)c(C)c3C)CC2)c(C)c1 | -35.8
O=C(OCC(=O)c1ccc([N+](=O)[O-])cc1)/C(=C/c1ccc(Cl)cc1)NC(=O)c1ccccc1 | -63.3
CC1CCN(C(=O)C(Cc2ccccc2)NS(=O)(=O)c2ccc3c(c2)oc(=O)n3C)CC1 (stereo not drawn) | -2.38

Compound | hERG current change (%, negative = inhibition) at 10uM [%]
COc1ccc(OCC(O)CNC(C)c2ccccc2)cc1.Cl (stereo not drawn) | 5.12
Cc1cc2c(c(=O)n1CCN(C)C)C(c1ccccc1Br)C(C#N)=C(N)O2 (stereo not drawn) | -26.1
COc1ccc(-n2nc(C(=O)NCC(=O)N3CCN(c4ccccc4OC)CC3)c3ccccc3c2=O)c(OC)c1 | -18.4
O=C(c1cccc(C(=O)N2CCN(c3ccccc3)CC2)c1)N1CCN(c2ccccc2)CC1 | -41.7
COc1ccc(C(=O)NCCc2nnc3ccc(SCC(=O)NCCc4ccc(OC)c(OC)c4)nn23)cc1 | 0.371
Cc1ccc(C(=O)OCC(=O)c2ccc(S(=O)(=O)N3CCCCC3)cc2)o1 | -20.3
CCOC(=O)c1ccc(NC(=O)CN2CCN(Cc3ccccc3)CC2)cc1 | -51
CN(C)S(=O)(=O)N1CCN(CC(O)COc2ccc3cc(Br)ccc3c2)CC1 (stereo not drawn) | -25.6
O=C(c1cccs1)C1CN2CCC1CC2 (stereo not drawn) | -4.77
CC(C)[C@H](NC(=O)c1cc2cc(Cl)ccc2n1C)C(=O)N[C@@H](C(=O)O)c1ccccc1 | 15.9
CN1CCc2c(c3ccccc3n2C)C1.Cl | 11.4
O=C(c1ccccc1)N1CCC2(CC1)NCCc1[nH]cnc12 | 26.6
CCOc1ccc(NC(=O)CN2CCN(c3ccc(F)cc3)CC2)cc1 | -22.2
COCCn1c(SCC(=O)Nc2cccnc2Cl)nc2cc(Cl)ccc2c1=O | -29.6
Nc1c(-c2ccccc2)sc2ccc3ccccc3[n+]12.O=S(=O)([O-])c1ccccc1 | -58.3
Cc1sc2nc(C3CC3)nc(N3CCN(S(=O)(=O)c4ccc(F)cc4)CC3)c2c1C | -0.18
CCOc1ccc(CCNC(=O)C2CCCN(S(=O)(=O)N3CCOCC3)C2)cc1OCC (stereo not drawn) | 0.332
Cc1ccc(CN2CCNC(=O)C2CC(=O)N(Cc2c(C)nn(C)c2C)C2CC2)o1 (stereo not drawn) | 23.9
O=C(NCc1ccccc1)C1CCCN(c2ncnc3c2nc2n3CCCCC2)C1 (stereo not drawn) | -69.1
CCOC(=O)c1cnn(-c2cc(Oc3ccccc3C)ncn2)c1N | 14.4
Cc1cccc(NC(=O)C2CCN(C(=O)NC3CCCCC3)CC2)c1 | 7.39

Compound | hERG current change (%, negative = inhibition) at 10uM [%]
O=C(Cc1cccs1)N1CCCC(c2nc3c(nnn3Cc3ccc(F)cc3)c(=O)[nH]2)C1 (stereo not drawn) | -35.1
Cc1ccccc1NCN1C(=O)C2C3C=CC(C3)C2C1=O (stereo not drawn) | 6.34
COc1ccc(C(CCNCc2ccc(N(C)C)cc2)C(C)C)cc1 (stereo not drawn) | -40.5
N#CC(C#N)=CN=c1ccn(Cc2ccc(Cl)cc2Cl)cc1 | 7.39
COC(=O)c1ccc(C2Nc3ccc(/C(C)=N/NC(=O)C(OC)c4ccccc4)cc3C3C=CCC32)cc1 (stereo not drawn) | -76.2
CC(NC(=O)c1cc(S(=O)(=O)N(C)C)ccc1Cl)c1ccc(-n2ccnc2)cc1 (stereo not drawn) | -76.8
Cl.c1ccc2c(N3CCNCC3)nsc2c1 | -5.8
CCn1c(SCc2nc(-c3ccccc3)no2)nnc1-c1cccs1 | -61.2
Cc1cc(N2CCN(C3CCCCC3)CC2)n2nc(C)nc2n1 | -57.7
CC(=O)N/C(=C/c1ccc(Cl)cc1)C(=O)NCCc1c[nH]c2ccccc12 | -20.8
O=C(CSc1nnc(-c2ccco2)n1-c1ccccc1)NCCc1ccccc1 | -69.4
COc1cccc(NC(=O)c2ccc(CN3CCN(c4ccccc4)CC3)cc2)c1 | -48.8
Br.N=c1n(CC(=O)O)c2ccccc2n1Cc1ccccc1Cl | 0.122
CCOc1ccc(NC(=O)NCc2ccco2)cc1 | 16.4
c1coc(-c2nc3ccccc3nc2-c2ccco2)c1 | -4.79
COc1ccc(NC(=O)Nc2nnc(N3CCC(C)CC3)s2)cc1OC | -0.885
NC(=O)c1ccsc1NC(=O)CS(=O)(=O)c1ccc(Cl)cc1 | -75.7
O=C(OCC(=O)N1CCc2ccccc2C1)c1ccc(OC(F)F)cc1 | -80.2
O=C(NCC1CCCN(C(=O)c2cscn2)C1)c1ccc(-c2ccccc2)cc1 (stereo not drawn) | -15.1
CCOC(=O)c1nc(C)n(-c2cc(Cl)ccc2Cl)n1 | 1.64
O=C(NCCc1ccccc1)/C(=C\c1ccccc1)NC(=O)c1ccco1 | -21.4

Compound | hERG current change (%, negative = inhibition) at 10uM [%]
COc1ccc(C(=O)c2nccc3ccccc23)cc1 | 0.535
Cc1c(Cl)cccc1NC(=S)N(CCCN1CCOCC1)Cc1cccs1 | -26.5
CCOc1cccc(OCCNC2CCCC2)c1.O=C(O)C(=O)O | 5.28
CCCCn1c(O)c(N=NC(=O)c2ccncc2)c2cc(Br)ccc21 | -68.1
COc1ccc(/C=C/C(=O)OCC(=O)c2c(N)n(C)c(=O)n(C)c2=O)cc1 | 5.38
CCN(CC)C(CNC(=O)CSc1nnnn1-c1cccc(F)c1)c1ccco1 (stereo not drawn) | -16.4
O=C(Nc1cccc(C(=O)N2CCN(Cc3ccccc3)CC2)c1)c1ccccc1 | -16.7
O=C(CSc1nnc2ccccn12)NCc1ccco1 | 22.3
C=CCn1c(=O)c(C=Nc2c(OC)cccc2[N+](=O)[O-])c(O)n(CCCC)c1=O | -23.8
Cc1ccc(OCCN2CCNCC2)c([N+](=O)[O-])c1.O=C(O)C(=O)O | -5.84
O=C(NC(=S)N(Cc1ccccc1)Cc1ccccc1)C1CCCCC1 | 12.6
CC(=O)Nc1ccccc1NC(=O)C/C(C)=N/NC(=O)c1ccncc1 | 19.6
CCc1ccc(C(=O)COC(=O)c2ccco2)cc1 | 9.18
Cc1cc(C)nc(N/N=C/c2ccc([N+](=O)[O-])o2)n1 | 2.14
CCCn1c(NCc2ccccc2NS(=O)(=O)c2ccc(C)cc2)nc2ccccc21 | 6.84
CCOC(=O)C1CCN(C(=O)COc2ccc([N+](=O)[O-])cc2)CC1 | -60.8
Cc1ccc(OCCSc2nnc(-c3cccs3)n2C)cc1 | -37
Cc1ccc(C(=O)Nc2ccccc2SCC2CSc3nc4ccccc4c(=O)n32)cc1 (stereo not drawn) | -68.4
O=c1[nH]c(=O)n(-c2ccccc2Cl)c(O)c1C=NCCN1CCCCC1 | 6.09
FC(F)(F)c1cccc(NCc2n[nH]c(=S)n2C2CCCCC2)c1 | 41.2
O=C(/C=C/c1ccco1)Nc1cc(Cl)ccc1C(=O)O | -10.3

From PMC4336329 (PLoS ONE, 2015)
